Experimental data as given in the supplement of paper PMC13380429.

System: Vero E6 infected with SARS-CoV-2
Assay: inhibition of SARS-CoV-2 cytopathic effect; higher = more antiviral protection, active = above 15
Conditions: 48 h

Measured: inhibition of SARS-CoV-2 cytopathic effect

CO/N=C(\C(=O)N[C@@H]1C(=O)N2C(C(=O)O)=C(CSc3nc(=O)c(O)nn3C)CS[C@H]12)c1csc(N)n1 [ceftriaxone]
inactive: 1 nM -1.95% | 8.33 nM -0.8% | 100 nM 1.41% | 833.33 nM 0.59% | 10000 nM 2.56%

CC(C)(Oc1ccc(C2CC2(Cl)Cl)cc1)C(=O)O (stereo not given) [ciprofibrate]
inactive: 1 nM -2% | 8.33 nM 1.09% | 100 nM -0.52% | 833.33 nM -2.34% | 10000 nM -4.5%

CCCOC(=O)c1ccccc1 [propyl-benzoate]
inactive: 1 nM 2.41% | 8.33 nM 0.41% | 100 nM -0.99% | 833.33 nM 0.39% | 10000 nM 2.1%

Fc1ccc(C(c2ccccc2)(c2ccccc2F)n2ccnc2)cc1 (stereo not given) [flutrimazole]
inactive: 1 nM -1.84% | 8.33 nM -3.27% | 100 nM -4.23% | 833.33 nM -1.83% | 10000 nM -1.07%

CCCC1(CCC)CCC2(CCN(CCCN(CC)CC)C2)CC1 [atiprimod]
inactive: 1 nM -0.73% | 8.33 nM 0.69% | 100 nM 0.76% | 833.33 nM -4.7% | 10000 nM -26.6%

CCN(CC)CC#CCOC(=O)C(O)(c1ccccc1)C1CCCCC1 (stereo not given) [oxybutynin]
inactive: 1 nM -1.83% | 8.33 nM -0.13% | 100 nM -0.11% | 833.33 nM 0.84% | 10000 nM 8.9%

COc1cc2c(cc1-c1c(C)noc1C)ncc1[nH]c(=O)n([C@H](C)c3ccccn3)c12
inactive: 1 nM -7.87% | 8.33 nM -7.32% | 100 nM -3.13% | 833.33 nM 1.38% | 10000 nM -8.07%

CCCCCCCCCCCCCCCC(=O)OC[C@@H](NC(=O)C(Cl)Cl)[C@H](O)c1ccc([N+](=O)[O-])cc1 [chloramphenicol-palmitate]
inactive: 1 nM 0.12% | 8.33 nM 0.68% | 100 nM -1.3% | 833.33 nM -1.25% | 10000 nM 0.57%

CC[C@H](CO)Nc1nc(Nc2cccc(-c3ccccn3)c2)c2ncn(C(C)C)c2n1
inactive: 1 nM -2.32% | 8.33 nM 0.36% | 100 nM 0.93% | 833.33 nM 1.09% | 10000 nM -7.74%

Ic1cncc(OC[C@@H]2CCN2)c1
inactive: 1 nM 0.24% | 8.33 nM -0.44% | 100 nM 0.14% | 833.33 nM 1.07% | 10000 nM -0.56%
